Experimental data published in PubChem BioAssay (NCATS).
Records with an inconclusive call do not appear. Calls of active or inactive are those of the source. Calls follow the shape of the dose curve; as a rule, active = well fitted curve in the direction sought with a large enough effect; inconclusive = small, poorly fitted or top-dose-only effect, or another doubt; inactive = no such curve, though single readings can be large; an effect the other way counts as inactive or inconclusive.

Experiments:
[1] = HPAF-II 24hr Apoptosis Induction qHTS against the NCATS CANVASS Library (AID 1347356)
How it was run: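 Using an 11-point qHTS format, HPAF-II cells in DMEM/10% FBS received compounds for 24 h; doxorubicin titration as control. Caspase-3/7 activity quantified by DEVD-luciferase luminescence.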

[2] = HEK293 18hr Apoptosis Induction qHTS against the NCATS CANVASS Library (AID 1347357)
How it was run: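 Cells seeded at 500/well in DMEM + 10% FBS. Compounds pinned, 11 concentrations. 18 h, 37 degrees C/5% CO2. Caspase-Glo 3/7 added, 15 min RT dark, luminescence read.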

[3] = HPAF-II 12hr Apoptosis Induction qHTS against the NCATS CANVASS Library (AID 1347358)
How it was run: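 Twelve-hour compound exposure of HPAF-II cells in DMEM with 10% FBS, then luminescent Caspase-Glo 3/7 detection after 15 min at room temperature; doxorubicin control.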

[4] = HEK293 24hr Apoptosis Induction qHTS against the NCATS CANVASS Library (AID 1347359)
How it was run: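 HEK293 cells, 500 per well, exposed to an 11-point compound series for 24 hours at 37 degrees C. Caspase 3/7 activity read by Caspase-Glo luminescence (DEVD substrate) after 15 min at room temperature.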

[5] = HPAF-II 18hr Apoptosis Induction qHTS against the NCATS CANVASS Library (AID 1347360)
How it was run: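 Seed HPAF-II cells at 500/well in DMEM + 10% FBS, pin-transfer compounds, incubate 18 hours at 37 degrees C/5% CO2, add Caspase-Glo 3/7 reagent, wait 15 min, read luminescence.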

[6] = HEK293 12hr Apoptosis Induction qHTS against the NCATS CANVASS Library (AID 1347361)
How it was run: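 Cells are seeded, dosed with an 11-point compound series and incubated 12 hours. Caspase-3/7 activity is detected by luminescent DEVD-substrate reagent after 15 minutes at room temperature.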

[7] = system: NAD(P)H diaphorase (Clostridium kluyveri); assay: Diaphorse counterscreen qHTS: Assay Interference Panel against the NCATS CANVASS Library (AID 1347362)
How it was run: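 Clostridium kluyveri diaphorase in PBS + 0.01% Tween-20 preincubated 15 min with compounds. Resazurin and NADH then added for 5 min at room temperature in the dark; resorufin fluorescence read (ex 525, em 598).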

[8] = target: Luciferin 4-monooxygenase (Photinus pyralis) (UniProt P08659); assay: Firefly luciferase counterscreen qHTS: Assay Interference Panel against the NCATS CANVASS Library (AID 1347363); also: series mostly up to about 57 µM
How it was run: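 Purified P. pyralis luciferase (0.04 ug/mL, 4x reagent) added to Tris-acetate buffer with 0.013 mM D-luciferin, 0.013 mM ATP and 13.3 mM Mg-acetate; compounds preincubated 15 min, then luminescence read after 5 min, RT.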

[9] = KB-3-1 Cancer Cell Toxicity qHTS against the NCATS CANVASS Library (AID 1347366); also: nearly all actives have a fitted effect of over 75% in size
How it was run: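 Luminescence from CellTiter-Glo (10 min, room temperature) measured KB-3-1 viability after 72 hr compound exposure at 37C. Cells were seeded at 500/well and tested in an 11-point series.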

[10] = G06 Cancer Cell Toxicity qHTS against the NCATS CANVASS Library (AID 1347368); also: nearly all actives have a fitted effect of over 60% in size; also: potency is read from the fitted curve at half-maximal effect
How it was run: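 Quantitative HTS in G06 cells (dog glioma): 72 hr treatment, 11 concentrations, then ATP-based luminescent viability readout; bortezomib 0.1 nM–4.6 uM final as reference.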

[11] = MCF7 Cancer Cell Toxicity qHTS against the NCATS CANVASS Library (AID 1347369); also: potency is read from the fitted curve at half-maximal effect
How it was run: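 Cells seeded at 500/well, then compound pinned. Plates incubated 72 hr at 37C, 5% CO2. CellTiterGlo added; luminescence read.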

[12] = qHTS for ATAD5 Antagonist screened against the NCATS CANVASS Library (AID 1347370);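 also: HEK293T cells carrying an ATAD5 luciferase reporter co-treated with 10 µM 5-fluorouridine; series mostly up to about 46 µM; nearly all actives have a fitted effect of over 65% in size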
How it was run: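 HEK293T-ATAD5 luc reporter, 2000 cells/well; 5hr attach; cpd + 10 uM 5-FUrd; 16hr 37C, 5% CO2. Readouts: CellTiter-Fluor fluorescence (1hr), then Amplite luciferase luminescence (30min RT).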

[13] = J3T Cancer Cell Toxicity qHTS against the NCATS CANVASS Library (AID 1347371);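 also: J3T is a canine glioma cancer cell line seeded at 500 cells per well; series mostly up to about 46 µM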
How it was run: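 ATP-based cytotoxicity in canine J3T cells: 72 hr exposure at 37C, 11-point titration, CellTiterGlo luminescent detection.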

[14] = 10-beta competent E. coli microbial cell viability qHTS against the NCATS CANVASS Library (AID 1347376); also: series mostly up to about 46 µM
How it was run: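 Overnight 37C exposure of 10-beta E. coli (0.2 OD) to an 11-point concentration series; ATP-based luminescence after 20 min room-temperature reagent incubation; daunomycin as control.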

[15] = qHTS for H2AX Agonists against the NCATS CANVASS Library (AID 1347378);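 also: phospho-H2AX S139 level in CHO-K1 lysates by TR-FRET emission ratio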; also: potency is read from the fitted curve at half-maximal effect
How it was run: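 CHO-K1, 1000 cells/well, o/n 37C; cpd several conc, 3 hr 37C, 0.76% DMSO; lyse 30 min RT; cryptate anti-pH2AX(S139) + d2 anti-H2AX, 24 hr RT; HTRF 665/620.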

[16] = qHTS for Inflammasome Signaling Inhibitors: IL-1-beta AlphaLISA screen against the NCATS CANVASS Library (AID 1347379);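 also: human THP-1 cells primed with LPS then triggered with ATP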;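 as to Potency: secreted IL-1B measured as AlphaLISA emission at 615 nm; potency is read from the fitted curve at half-maximal effect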
How it was run: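 THP-1, 1 hr compound pre-incubation, then LPS 250 ng/mL + ATP 1.25 mM (final); 16 hr total with compound; IL-1B AlphaLISA, ex 680/em 615 nm; 11-point qHTS, up to 57.5 uM final.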

[17] = Inflammasome Signaling qHTS Counterscreen: IL-1-beta AlphaLISA counterscreen against the NCATS CANVASS Library (AID 1347381);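 also: cell-free check with purified IL-1β in medium and no THP-1 cells; series mostly up to about 57 µM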
How it was run: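 Here, no cellular stimulation occurs; compounds in an 11-point series meet 4 pg purified IL-1-beta directly. Bead-based AlphaLISA detection follows (1 h acceptor/antibody, then 30 min donor, dark, room temperature), with excitation at 680 nm.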

[18] = Cytotoxicity qHTS for assessment of Hepg2 cells membrane integrity screened against the NCATS CANVASS Library (AID 1347387)
How it was run: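 Membrane damage in HepG2 monolayers was estimated from released LDH, measured with CytoTox-ONE (ex 560/em 590 nm), after 5 hr treatment across 0.59 nM - 46 uM final.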

[19] = qHTS for activators of dead-cell proteases activity screened against the NCATS CANVASS Library (AID 1347392);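 also: luminescence from protease leaking out of membrane-damaged cells cleaving impermeant substrate; rising signal means more cytotoxicity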
How it was run: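 HepG2, 2000 cells/well, 18 h attach; cpd 11-pt, 5 h 37C 5% CO2; CytoTox-Glo (AAF-aminoluciferin) 15 min RT; luminescence read.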

[20] = Redox Reaction Profiling qHTS: Assay Interference Panel against the NCATS CANVASS Library (AID 1347401); also: potency is read from the fitted curve at half-maximal effect
How it was run: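 Fluorescence read-out (525 nm excitation, 598 nm emission) at time zero and after 15 min in the dark tracked resorufin formation. Mix: 5 uM resazurin, 200 uM DTT, HEPES pH 7.3 buffer with NaCl.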

Measured: Potency

Luciferin 4-monooxygenase (Photinus pyralis), sequence (P08659 whole entry, looked up): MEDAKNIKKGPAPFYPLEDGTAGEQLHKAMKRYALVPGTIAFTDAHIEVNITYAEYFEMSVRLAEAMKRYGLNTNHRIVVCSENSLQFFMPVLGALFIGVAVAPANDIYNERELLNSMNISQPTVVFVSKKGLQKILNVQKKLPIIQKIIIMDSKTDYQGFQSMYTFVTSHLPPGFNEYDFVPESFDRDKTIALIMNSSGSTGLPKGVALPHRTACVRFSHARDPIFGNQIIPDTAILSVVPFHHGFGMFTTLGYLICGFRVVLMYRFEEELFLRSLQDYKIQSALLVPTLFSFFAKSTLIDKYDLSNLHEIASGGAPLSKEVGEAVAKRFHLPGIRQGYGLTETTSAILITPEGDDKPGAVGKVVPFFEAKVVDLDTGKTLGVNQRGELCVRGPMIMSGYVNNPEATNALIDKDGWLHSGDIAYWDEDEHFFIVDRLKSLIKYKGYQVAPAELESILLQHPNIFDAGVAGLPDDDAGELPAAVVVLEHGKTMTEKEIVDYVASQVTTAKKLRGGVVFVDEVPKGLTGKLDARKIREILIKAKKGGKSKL

C=C1CC[C@@H](Br)C(C)(C)[C@]12CC=C(C)C(=O)C2
inactive: all assays above

CC(C)[C@]12CC[C@@]3(C)[C@H](C)CC[C@H](O)[C@@]3(CC1)c1cc3c(cc12)[nH]c1ccccc13
inactive: all assays above

O[C@H]1c2ccccc2-c2c3c(cc4c2[C@@H]1NCC4)OCO3
active: [10] 16.6 µM | [11] 29.4 µM | [16] 24.3 µM | [20] 19.2 µM
not listed: [7] | [9] | [12] | [17]
inactive: all other assays above

CCC(=O)N[C@@H](C[C@H](C)C(Cl)(Cl)Cl)C(=O)N1C(=O)C=C(OC)[C@@H]1CC(C)C
not listed: [10] | [11]
inactive: all other assays above

Cc1occ2c1C(=O)c1c(cc(O)c(O)c1O)C2=O
active: [15] 24.4 µM
not listed: [7] | [10] | [14]
inactive: all other assays above
